Results on 14 compounds are retold here after PubChem BioAssay.

The source made the active and inactive calls.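 Rule for the calls, unless noted: active = fluorescence slope after compound addition differing from the mean of all screened samples at 99.7% confidence, in either direction; inactive = the rest.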

Assay [1] can be described thus: inhibitors of TNFa-induced NFkB p65 translocation, primary screen, imaging, HUVEC, MLSMR starter and 10KST1 sets (AID 438;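 active = inhibition above 20% together with a positive visual image hit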;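 note: compound added about 3h40 before a 20 min TNFalpha stimulation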;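 for inhibition: signal is the nuclear over cytoplasmic p65 intensity ratio per well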). To be noted: HUVEC TNFa-induced p65 nuclear translocation; cell count: measured here: nuclei count (cytotoxicity indicator), at 2.08 µM; inhibition: at 2 µM, stronger effect = higher value, 0% TNFa-plus-vehicle, 100% no-TNFa wells.
A short description of assay [2]: inhibitors of mutant huntingtin aggregation, primary screen, imaging, exon1htt(103Q)mCFP cells, high-content imaging (AID 483;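 active = visual image review flags a hit and inhibition of aggregation exceeds 20%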;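 note: compound exposure lasted 3 days before fixation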;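 for nuclei count: percent of the per-plate median nuclei count of sample wells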). To be noted: exon1htt(103Q)mCFP cell line, aggregate imaging, at 2 µM; inhibition of aggregation: stronger effect = higher value; nuclei count: measured here: cell count, toxicity.
A short description of assay [3]: inhibitors of E-selectin induction by TNFa, primary screen, imaging, HUVEC, immunofluorescence, MLSMR starter and 10KST1 sets (AID 487;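 active = visually confirmed hit in the image check and inhibition above 20%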;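 for inhibition: signal is fraction of cell area covered by stained E-selectin grains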;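 for nuclei count: 100% = median nuclei count of all wells on the same plate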). To be noted: HUVEC TNFalpha-induced E-selectin immunofluorescence imaging, at 2 µM; inhibition: stronger effect = higher value; nuclei count: measured here: cell number, toxicity.
In assay [4] the target is Voltage-gated potassium channel subunit beta-2 (Rattus norvegicus) (UniProt P62483). Kind of assay: KvBeta enzyme negative modulators, primary screen, biochemical, NADPH fluorescence (AID 622;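 active = fluorescence slope higher than the sample average by over 3 SD, cut at about -0.22 in these data, passing the limit was not always enough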;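 note: slope of raw intensity against log time taken from 70 to 1610 s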). To be noted: recombinant KvBeta, 4-cyanobenzaldehyde reduction, at 10 µM, stronger effect = higher value.
Assay [5] shares this target. Kind of assay: KvBeta positive modulators, primary screen, biochemical, NADPH fluorescence (AID 623;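 active = NADPH fluorescence slope more negative than the mean of all samples by about 3 SD, 99.7% confidence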;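 note: fluorescence intensity change per second fitted from 20 to 320 s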). Particulars: Recombinant KvBeta, NADPH fluorescence decrease slope, 10 min; at 10 µM; stronger effect = lower value.
Assay [6] has as its target Alpha-2C adrenergic receptor (Homo sapiens) (UniProt P18825). Kind of assay: modulators of alpha2C/GIRK thallium flux, primary screen, cell-based, HEK293 alpha2C/GIRK1/2 (AID 624).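 Note: slope of fluorescence ratio to pre-addition baseline per second over 15 to 24 s.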 To be noted: thallium flux BTC fluorescence, at 10 µM, actives lie on both sides.
Assay [7] is described as follows: inhibitors of Sendai virus-induced IRF3 signaling, primary screen, TLR/RLR signaling modifier project, cell-based, Sendai virus stimulus, luciferase, 10K MLSCN set (AID 602276;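 active = inhibition at or above 50% at 10 µM; inactive = inhibition below 50%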;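 note: firefly luciferase from ISG56 promoter only with Renilla not read in this screen; 0% = Sendai virus plus DMSO and 100% = medium plus DMSO without virus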). Particulars: HEK293 RL24 IRF3 luciferase reporter, at 10 µM, stronger effect = higher value. In general terms: Reporter assays use an easily measured gene product as a stand-in for the process of interest.

The nature of assay [8]: inhibitors of poly I:C-induced TLR3 signaling, primary screen, cell-based, poly I:C stimulus, luciferase, 10K MLSCN set (AID 602277;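 active = inhibition of the reporter signal at or above 50%; inactive = inhibition below 50%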). Particulars: HEK293-TLR3 RL24 IRF3 luciferase reporter, at 10 µM, stronger effect = higher value.

Alpha-2C adrenergic receptor (Homo sapiens), sequence (P18825 whole entry, looked up): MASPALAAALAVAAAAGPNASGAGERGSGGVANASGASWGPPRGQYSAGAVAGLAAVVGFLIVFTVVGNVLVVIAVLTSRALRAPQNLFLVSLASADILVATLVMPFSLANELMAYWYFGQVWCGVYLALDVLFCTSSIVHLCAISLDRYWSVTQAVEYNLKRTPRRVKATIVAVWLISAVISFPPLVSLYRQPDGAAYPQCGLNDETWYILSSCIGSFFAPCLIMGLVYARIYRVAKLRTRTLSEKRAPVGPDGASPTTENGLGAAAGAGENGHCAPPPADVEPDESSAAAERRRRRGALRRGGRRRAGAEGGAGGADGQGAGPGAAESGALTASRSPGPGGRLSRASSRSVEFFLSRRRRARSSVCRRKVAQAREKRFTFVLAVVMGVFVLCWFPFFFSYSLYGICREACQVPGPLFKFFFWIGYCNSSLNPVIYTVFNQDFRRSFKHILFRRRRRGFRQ
Voltage-gated potassium channel subunit beta-2 (Rattus norvegicus), sequence (P62483 whole entry, looked up): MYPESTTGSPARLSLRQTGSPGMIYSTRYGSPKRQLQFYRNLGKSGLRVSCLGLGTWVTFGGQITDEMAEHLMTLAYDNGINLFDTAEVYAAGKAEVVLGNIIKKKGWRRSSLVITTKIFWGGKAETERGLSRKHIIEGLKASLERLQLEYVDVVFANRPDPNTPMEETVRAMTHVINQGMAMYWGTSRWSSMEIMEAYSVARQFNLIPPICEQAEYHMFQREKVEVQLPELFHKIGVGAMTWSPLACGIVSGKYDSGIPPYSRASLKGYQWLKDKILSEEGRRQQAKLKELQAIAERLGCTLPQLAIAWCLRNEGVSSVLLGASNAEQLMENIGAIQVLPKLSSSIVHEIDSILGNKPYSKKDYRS

For `CC(C)Nc1ncnc2c1cnn2-c1ccccc1`, the cell count in assay [1] came out at 681. Moreover, the inhibition – broadly, the drop in the measured response relative to a control, in per cent – in assay [1] is -6.7% (inactive); in assay [3] it was -1.2% (inactive); in assay [7], -54.7% (inactive); in assay [8], -180% (inactive). Also, the inhibition of aggregation in assay [2] is -56.3% (inactive). The values for the nuclei count in assay [2] and in assay [3] were 3.7% and 114%, respectively. In addition, the fluorescence slope in assay [4] was -0.589 (inactive). In assay [5], the NADPH fluorescence slope is -2e-05 (inactive). In addition, the slope in assay [6] was 0.00563 (inactive).

Turning to `COc1cccc(-c2nc3n(n2)C(c2cccs2)C(C(=O)Nc2cccnc2)=C(C)N3)c1` (centres undefined), the cell count in assay [1] was found to be 735. Besides, the inhibition was -20.1% (inactive) in assay [1], -65.8% (inactive) in assay [3], 22.3% (inactive) in assay [7] and 32.8% (inactive) in assay [8]. Moreover, the inhibition of aggregation in assay [2] was 30.4% (inactive). In addition, the nuclei count turned out to be 111% in assay [2] and 113% in assay [3]. The fluorescence slope in assay [4] is -0.365 (inactive). Moreover, in assay [5], the NADPH fluorescence slope was 1.9e-05 (inactive). Further, in assay [6], the slope was 0.00588 (inactive).

Turning to `CN(C)c1ccc(CNCCC2(O)CCOC(C)(C)C2)cc1` (centres undefined), the cell count in assay [1] was determined as 495. The inhibition in assay [1] is -1.4% (inactive); in assay [3], -25% (inactive); in assay [7], 0.927% (inactive); in assay [8] it was 28.2% (inactive). For the same compound, the inhibition of aggregation in assay [2] is 3.5% (inactive). Besides, the nuclei count was 89.5% in assay [2] and 114% in assay [3]. Moreover, the fluorescence slope in assay [4] is -0.472 (inactive). Moreover, the NADPH fluorescence slope in assay [5] was -4.7e-06 (inactive). Also, the slope in assay [6] is 0.00622 (inactive).

`Cc1nc(N2CCC(C)CC2)c2c(C)c(C(=O)O)sc2n1`: the cell count in assay [1] is 657. For the same compound, the inhibition in assay [1] was -4.1% (inactive); in assay [3], -72.5% (inactive); in assay [7], 14% (inactive); in assay [8] it was 23.3% (inactive). Also, in assay [2], the inhibition of aggregation was 31% (inactive). The nuclei count in assay [2] is 66.2%; in assay [3], 103%. In assay [4], the fluorescence slope is -0.303 (inactive). In assay [5], the NADPH fluorescence slope was 1.1e-05 (inactive). In addition, in assay [6], the slope is 0.00417 (inactive).

In the case of `COc1ccc(Cl)cc1NC(=O)CCN1CCN(c2ccccc2C)CC1`, the cell count in assay [1] was found to be 285. Moreover, the inhibition in assay [1] was 21.9% (inactive); in assay [3] it was -35.4% (inactive); in assay [7], 10% (inactive); in assay [8], 5.86% (inactive). Besides, the inhibition of aggregation in assay [2] was -3.9% (inactive). Moreover, the nuclei count came to 101% in assay [2] and 112% in assay [3]. The fluorescence slope in assay [4] was -0.308 (inactive). Further, the NADPH fluorescence slope in assay [5] is -6.5e-05 (inactive). Also, in assay [6], the slope is 0.00554 (inactive).

Consider `O=C1c2ccccc2C(=O)N1CC(O)Cn1nnc2ccccc21` (centres undefined), for which, in assay [1], the cell count turned out to be 480. Further, the inhibition was -22.3% (inactive) in assay [1], -47.9% (inactive) in assay [3], 3.12% (inactive) in assay [7] and 4.4% (inactive) in assay [8]. Further, the inhibition of aggregation in assay [2] is -0.2% (inactive). For the same compound, the nuclei count turned out to be 116% in assay [2] and 99.5% in assay [3]. For the same compound, the fluorescence slope in assay [4] was -0.521 (inactive). The NADPH fluorescence slope in assay [5] is -4.1e-05 (inactive). Besides, in assay [6], the slope is 0.00496 (inactive).

As to `Cc1nnc(N2C(=O)C(O)=C(C(=O)c3ccco3)C2c2ccc(F)cc2)s1` (centres undefined), the cell count in assay [1] was found to be 881. In addition, the inhibition is 4.6% (inactive) in assay [1], 2.7% (inactive) in assay [3], 12.3% (inactive) in assay [7] and 19.7% (inactive) in assay [8]. In assay [2], the inhibition of aggregation was -4.4% (inactive). The nuclei count in assay [2] stood at 122%; in assay [3], 123%. For the same compound, the fluorescence slope in assay [4] was -0.601 (inactive). Moreover, the NADPH fluorescence slope in assay [5] was -4.6e-05 (inactive). Besides, the slope in assay [6] was 0.00826 (inactive).

`COc1ccc(/C(O)=C2/C(=O)C(=O)N(CCCN(C)C)C2c2ccc(Cl)cc2)cc1OC` (centres undefined): in assay [1], the cell count was 332. Also, the inhibition is 4.5% (inactive) in assay [1], -11.6% (inactive) in assay [3], 12.7% (inactive) in assay [7] and 10.6% (inactive) in assay [8]. In addition, the inhibition of aggregation in assay [2] was -28.5% (inactive). Further, the nuclei count in assay [2] was 122%; in assay [3] it was 112%. For the same compound, in assay [4], the fluorescence slope is -0.527 (inactive). In assay [5], the NADPH fluorescence slope is -3.6e-05 (inactive). In assay [6], the slope was 0.00513 (inactive).

With `CCCc1cc(-n2ccnc2)n2c(nc3ccccc32)c1C#N`, the cell count in assay [1] is 571. In addition, the inhibition in assay [1] was 8.7% (inactive); in assay [3] it was 30.6% (inactive); in assay [7], 16.6% (inactive); in assay [8] it was 47.3% (inactive). For the same compound, the inhibition of aggregation in assay [2] is -11.1% (inactive). Moreover, the nuclei count is 98.8% in assay [2] and 99.8% in assay [3]. Also, the fluorescence slope in assay [4] was -0.51 (inactive). Besides, the NADPH fluorescence slope in assay [5] is 1.6e-06 (inactive). Further, in assay [6], the slope was 0.00652 (inactive).

In the case of `CC1CCN(S(=O)(=O)c2cn(CC(=O)N3CCN(C)CC3)c(=O)c3ccccc23)CC1`, the cell count in assay [1] turned out to be 278. Moreover, the inhibition in assay [1] is -8.5% (inactive); in assay [3], -28.3% (inactive); in assay [7] it was 0.28% (inactive); in assay [8] it was 17.6% (inactive). Further, the inhibition of aggregation in assay [2] was -2.7% (inactive). Moreover, the nuclei count came to 91.6% in assay [2] and 121% in assay [3]. In assay [4], the fluorescence slope is -0.604 (inactive). For the same compound, the NADPH fluorescence slope in assay [5] is 5.5e-06 (inactive). Moreover, the slope in assay [6] was 0.00569 (inactive).

On to `Cc1ccc(C(=O)NCc2ccc3c(c2)OCO3)cc1S(=O)(=O)N1CCCCC1`, for which the cell count in assay [1] is 437. For the same compound, the inhibition is 4.7% (inactive) in assay [1], -39.8% (inactive) in assay [3], -2.9% (inactive) in assay [7] and -10.9% (inactive) in assay [8]. Also, in assay [2], the inhibition of aggregation is -2.6% (inactive). The nuclei count turned out to be 99.9% in assay [2] and 113% in assay [3]. Also, the fluorescence slope in assay [4] was -0.451 (inactive). Moreover, the NADPH fluorescence slope in assay [5] is 4.6e-05 (inactive). Further, in assay [6], the slope was 0.00487 (inactive).

Turning to `CCOC(=O)Cc1csc(NC(=O)CSc2nnc(C)n2C)n1`, in assay [1], the cell count stood at 585. Moreover, the inhibition in assay [1] is 3.3% (inactive); in assay [3] it was -8.1% (inactive); in assay [7], -24.8% (inactive); in assay [8] it was -19.7% (inactive). Moreover, the inhibition of aggregation in assay [2] was 17.4% (inactive). Also, the nuclei count stood at 101% in assay [2] and 108% in assay [3]. In addition, the fluorescence slope in assay [4] was -0.448 (inactive). For the same compound, the NADPH fluorescence slope in assay [5] is -2.5e-05 (inactive). Besides, the slope in assay [6] is 0.00393 (inactive).

As to `COc1ccc(NC(=O)N2CCN(c3nc(-c4cccc(OC)c4)cs3)CC2)cc1`, in assay [1], the cell count came to 564. Further, the inhibition in assay [1] is -7.5% (inactive); in assay [3], -23.1% (inactive); in assay [7], 2.91% (inactive); in assay [8] it was -56.5% (inactive). In assay [2], the inhibition of aggregation was 8.8% (inactive). In addition, the figures for the nuclei count in assay [2] and in assay [3] were 93.9% and 104%, respectively. Also, the fluorescence slope in assay [4] is -0.478 (inactive). In addition, the NADPH fluorescence slope in assay [5] was -3.3e-05 (inactive). Also, the slope in assay [6] is 0.0039 (inactive).

Take `COC(=O)CSc1nc2nc(C)cc(C)n2n1`: the cell count in assay [1] stood at 722. The inhibition was -4.5% (inactive) in assay [1], -33.5% (inactive) in assay [3], 11.7% (inactive) in assay [7] and 28.1% (inactive) in assay [8]. In assay [2], the inhibition of aggregation is 0.1% (inactive). Further, the nuclei count in assay [2] was determined as 98.6%; in assay [3], 108%. Moreover, the fluorescence slope in assay [4] was -0.552 (inactive). Also, the NADPH fluorescence slope in assay [5] is -1.8e-05 (inactive). Moreover, the slope in assay [6] is 0.00719 (inactive).
